Pf Dd2 inh – inhibitors of Plasmodium falciparum Dd2 growth | P. falciparum Dd2 growth, SYBR Green, 72 h | Potency, µM (highest dose often 28.9 µM), for the others: top-dose activity, negative = inhibition, actives largely listed as inhibitors | hit rate 4.3% among 120,000 | AID 1347417; active = well fitted inhibition curve with a large enough effect;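 also: plate controls were DMSO vehicle for no effect and reference drug for full effect; nearly all actives have a fitted effect of over 65% in size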
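Infected erythrocytes (Dd2, 0.3% parasitemia, 2.5% hematocrit final) are added to compound in RPMI-1640/Albumax II medium, grown 72 h at 37C in low oxygen, then lysed with saponin/Triton-X containing SYBR Green and read by fluorescence.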
* = called active by the depositor; i = inactive; [ ] = dose if it differs, or a comment. This excerpt belongs to a sample that is enriched for hits. Potency is read from the fitted curve at half-maximal effect.

SMILES	Pf Dd2 inh
CCCCN(C)S(=O)(=O)c1ccc(C(=O)Nc2sc3c(c2C(=O)OCC)CCN(C(C)C)C3)cc1	6.3µM*
Nc1ncccc1CN1CC[C@@H]2OCC(=O)N(c3ccccc3)[C@H]2CC1	-4%[44.1 µM]
CCOc1ccccc1C(=O)Nc1ccc(S(=O)(=O)Nc2nc(C)cc(C)n2)cc1	-4%
O=C(Cc1ccc(F)cc1)N1CCC2(CC1)CC(N(Cc1ccccc1)C1CC1)CCO2 (configuration not stated)	5.6µM*
Oc1ccccc1CN1CCOC[C@H]1c1ncc(-c2ccc(F)cc2F)[nH]1	3.2µM*
Cc1cccc(-c2ccc3c(c2)C(=O)N2CC[C@H](N)[C@H]2C(=O)N3)c1C	-8%[44.1 µM]
COc1ccc(C2Cn3nnc(-c4noc(CC5CCCCC5)n4)c3CO2)cc1 (configuration not stated)	i
COc1cccc(CC(=O)N2CCN(C(=O)c3nnn4c3COC(c3ccc(F)cc3)C4)CC2)c1 (configuration not stated)	i
O=C(Cc1cccc(C(F)(F)F)c1)N1CCCc2ncc(C(=O)N3CCC[C@@H]3c3ccc(F)cc3)cc21	-4%
O=C(NC1CC(c2nnc(CO)n2C2CC2)C1)c1n[nH]c2c1COCC2 (configuration not stated)	-14%
COc1ccccc1CNC(=O)c1cc2cn(C3CC3)cc2s1	i
CCN(CC)Cc1cnc2c(C(=O)NCCc3ncc[nH]3)cnn2c1	6%
CNC(=O)[C@@H]1CN(C(=O)c2cc3cc(OC)ccc3[nH]2)C[C@H]1c1nc(C)no1	-23%
O=C1CCC2(CCN(C/C=C/c3ccccc3)CC2)CN1CCCn1ccnc1	10µM*
Cc1cc(CN2CCC(CO)(CN3CCCC3)CC2)ccc1F	-28%
O=C(NCCc1ccncc1)C1c2ccccc2C(=O)N(C2CCCCC2)C12CCCCC2 (configuration not stated)	10µM*
CN1C[C@@H](NC(=O)c2ccc(-c3ccccc3)cc2)C[C@H]1c1nc(-c2ccncc2)no1	11µM*
Cn1c(CN2CCC(O)CC2)nnc1C1CCCN(C2CCNCC2)C1 (configuration not stated)	5%
O=C(CSc1nc2ccccc2nc1Cc1ccccc1)N1CCN(c2ccccc2)CC1	44%
O=C(CSc1n[nH]c(-c2ccccc2)n1)N1CCN(c2ccc(F)cc2)CC1	5%
Cc1cccc(CN2CCN(C)C3(CCC(=O)N(CC(=O)O)CC3)C2)n1 (configuration not stated)	4%
O=C(Nc1ccccc1F)N1CC(Oc2cccc(-c3nc(-c4ccccc4)no3)c2)C1	20%[5.79 µM]
Cn1c(=O)c2c(ncn2Cc2ccc(Cl)cc2)n(C)c1=O	-8%
O=C(Nc1ccc(Cl)cc1Cl)c1ccc2cncn2c1	i
CCOC(=O)c1cnc2ccc(OC)cc2c1Nc1cccc(C(C)=O)c1	-7%
SMILES	Pf Dd2 inh
COC1C(=O)N(C2CCN(Cc3ccc(F)c(F)c3)CC2)C12CCOCC2 (configuration not stated)	-29%
O=C1CCSC2(C(=O)N(Cc3ccc(F)cc3)c3ccccc32)N1c1ccccc1 (configuration not stated)	-27%
CCCNC(=O)N(C1CCOCC1)C1CCN(S(=O)(=O)c2ccccc2CC)CC1	-22%
CCN(CC)c1cc(CCC(=O)N2CCC(COC)CC2)ccn1	1%
CCN(CCOc1ccc(F)cc1)C(=O)c1cnc(NC(C)C)nc1	-8%
CC(=O)c1ccc(NC(=O)Cn2cccc2-c2nc(-c3ccc4c(c3)OCO4)no2)cc1	6%
Cc1ncccc1C(=O)N1CCC(N2C(=O)C3(CCCC3)C2c2ccccc2)CC1 (configuration not stated)	i
COc1cccc(C(=O)Nc2ccccc2-c2nc3ccccc3s2)c1	i
CCCN1CCN(C(=O)c2cc(-c3ccc(F)cc3)cn2CC)CC1	-20%
CN(Cc1ccccn1)Cc1ccccc1C(F)(F)F	-17%[44.1 µM]
O=C(CN1CCC2(CC1)NC(=O)CC2C(=O)O)NCc1ccccn1 (configuration not stated)	-21%
CCN(CC)C(=O)c1coc(COc2ccc3c(c2)C(c2ccc(C)cc2)N(C(=O)C2CC2)CC3)n1 (configuration not stated)	i
COc1ccc2cc1Nc1ccc(cc1)C[C@H](NCC1CC1)C(=O)N(C)[C@@H](C(=O)NCc1ccccc1)C2	-25%
Cc1ccc2[nH]c(CN3CCNCC(C(=O)O)C3)nc2c1C (configuration not stated)	-13%
Cc1ccc(CNC(=O)CSc2nc3n[nH]c(C)c3c(=N)n2-c2ccccc2Cl)cc1	3.5µM*
Cc1oc2c(c1C(=O)NCCN(C)C)CN(CCc1ccccc1)CC2	-11%
COc1cc(OC)c(NC(=O)C2CCN(S(=O)(=O)c3c(C)noc3/C=C/c3c(C)cc(C)cc3C)CC2)cc1Cl	i
COc1ccc(CNC(=O)COCc2cc(-c3ccc4c(c3)OCO4)on2)cc1	150%
COC(=O)[C@@H]1Cc2c([nH]c3ccccc23)[C@H]2C[C@@H](NCCc3cnc[nH]3)C[C@@H](c3ccccc3F)N21	i
COc1ccccc1CC(=O)N1CCC2(CC1)NC(=O)N(Cc1ccccc1)C2=O	13%
CC(=O)NC[C@@H]1C=C(C)[C@H](CC(=O)NCc2cccnc2)C[C@H]1C(C)C	40%[44.1 µM]
CCC(C(=O)NC1CCN(c2cnn(C)c(=O)c2)CC1)c1ccccc1 (configuration not stated)	-1%

Screening results deposited in PubChem by National Center for Advancing Translational Sciences (NCATS).
